Screening results from PubChem BioAssay.
IDH1 R132H inh: inhibitors of human mutant IDH1 R132H; IDH1-R132H enzyme, NADPH consumption, diaphorase/resazurin fluorescence; Potency, µM (top dose mostly 76.6 µM), for inactives: at the top dose activity change, negative = inhibition, hits mostly inhibitors; O75874; hit rate 0.093% among 390,000; AID 602179; note: potency is the fitted concentration of half-maximal effect; % is set by controls: 0 for no effect and ±100 for the full control effect; nearly all actives have a fitted effect of over 65% in size
Target sequence (O75874 whole entry R132H, stated change not applied): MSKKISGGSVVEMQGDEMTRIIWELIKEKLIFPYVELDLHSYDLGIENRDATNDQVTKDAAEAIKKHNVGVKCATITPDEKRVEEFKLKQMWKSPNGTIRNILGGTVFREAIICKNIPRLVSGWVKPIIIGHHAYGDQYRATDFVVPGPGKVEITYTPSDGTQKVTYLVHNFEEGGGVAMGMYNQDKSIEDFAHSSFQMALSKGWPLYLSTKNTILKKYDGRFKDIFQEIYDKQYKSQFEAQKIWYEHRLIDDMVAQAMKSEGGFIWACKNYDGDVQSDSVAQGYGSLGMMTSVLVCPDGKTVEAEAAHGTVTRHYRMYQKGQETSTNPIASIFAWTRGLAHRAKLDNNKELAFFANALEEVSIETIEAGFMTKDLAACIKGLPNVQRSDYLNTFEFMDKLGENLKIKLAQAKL
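IDH1-R132H (0.5 ug/mL dispensed) in pH 7.5 Tris buffer was preincubated 30 min with compound, then given a substrate mix of 0.016 mM NADPH and 2 mM alpha-KG for 80 min at room temperature; remaining NADPH was read by diaphorase/resazurin fluorescence.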
aSyn rescue: inhibitors of alpha-synuclein toxicity in yeast. Yeast expressing alpha-synuclein, growth rescue, BacTiter-Glo, 24 h. Potency, µM (doses to about 46.1 µM), for the others: top-dose growth rescue (activation), usual class: activators. hit rate 0.14% among 370,000; note: potency is the fitted concentration of half-maximal effect; % of control where 0% means no effect; nearly all actives have a fitted effect of over 65% in size
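Readout is rescue of growth in alpha-synuclein-expressing yeast, so inhibitors of toxicity appear as activators. Growth after 24 hr at 30 deg C in galactose medium is quantified by luminescence.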
TDP-43 yeast inh: inhibitors of TDP-43 toxicity in yeast | Potency, µM (highest dose often 46.1 µM), for the others: at the top dose growth rescue (activation), hits mostly activators | AID 652104 | TDP-43 expressing yeast growth rescue, BacTiter-Glo, 24 h | hit rate 1.8% among 410,000; note: potency is the fitted concentration of half-maximal effect; % of control where 0% means no effect; nearly all actives have a fitted effect of over 50% in size
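Yeast cells expressing TDP-43 under galactose induction are exposed to compounds for 24 hr at 30 deg C. BacTiter-Glo luminescence measures growth, so protective compounds score as activators.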
Abeta rescue: restores growth of yeast expressing A-beta42 peptide. yeast expressing A-beta42, growth rescue, OD600, 48 h; response scale: 0% DMSO, 100% iron-clioquinol control. Potency, µM (top dose mostly 46.1 µM), hits mostly activators. hit rate 0.063% among 410,000. AID 1347071; note: potency is the fitted concentration of half-maximal effect; nearly all actives have a fitted effect of over 55% in size
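Growth rescue measured by 600 nm absorbance after 48 h yeast culture at 30 C with compound. Values normalized between DMSO and an equimolar ferric chloride plus clioquinol control.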
FUS suppressor: FUS proteinopathy suppression in yeast; Potency, µM (doses to about 76.6 µM), most hits filed as activators; S. cerevisiae FUS-expressing, growth rescue, OD600, 24 h; hit rate 0.24% among 390,000;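 note: potency is the fitted concentration of half-maximal effect; plate controls were DMSO vehicle for no effect and reference control for full effect; nearly all actives have a fitted effect of over 55% in size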
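Cultures pregrown in 2.5% raffinose medium are shifted to minimal medium containing 2% galactose to express toxic FUS. Compounds are tested at several concentrations. After 24hr at 30C, growth is quantified at 600 nm absorbance.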
LDHA inh: inhibitors of human lactate dehydrogenase A | P00338 | purified LDHA, NADH/diaphorase-resazurin fluorescence; stronger effect = lower value | activity change, % (values are at about 110 or 230 µM) | hit rate 0.15% among 480,000 | AID 1347041; in the data active = activity change below about -30%; inconclusive = mostly about -25% to -30%;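 note: plate controls were DMSO wells for no effect and wells without enzyme for full effect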
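LDH5 2 nM; NADH 0.06 mM, pyruvate 0.2 mM; 200 mM Tris pH 7.4, EDTA, Tween-20; 5 min RT. Detection: diaphorase 0.133 mg/mL + resazurin 37 µM, fluorescence ex540/em590 at 0 and 20 min; normalized to enzyme-free and DMSO wells.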
* hit, by the source's call; i = inactive; ? = inconclusive; . = no result given; [ ] = remark or other dose. An excerpt weighted towards active compounds, which were near 2% of everything screened. Unless noted, calls come from the whole dose curve; as a rule, active = well fitted curve in the direction sought with a large enough effect; inconclusive = small, poorly fitted or top-dose-only effect, or another doubt; inactive = no such curve, though single readings can be large; an effect the other way counts as inactive or inconclusive.

SMILES	IDH1 R132H inh	aSyn rescue	TDP-43 yeast inh	Abeta rescue	FUS suppressor	LDHA inh
COc1ccc2cc(C#N)c(N3CCN(C(=O)c4ccccc4C)CC3)nc2c1	6%	11%	?	i	i	-16
CN1CCN(c2ccc(NC(=O)CCc3ncc(-c4ccc(Cl)cc4)o3)cc2)CC1	.	.	.	.	.	8
N/C(=N\OC(=O)CCCOc1ccccc1)c1ccccc1	3%	1%	25µM*	i	i	-1
Clc1cccc(OCCN2CCOCC2)c1	-5%	-5%	0%	i	i	-34*
O=C(NCc1ccc2c(c1)OCO2)c1cc([N+](=O)[O-])ccc1N1CCCCC1	6%	9%	20µM*	i	.	-5
O=c1c2ccccc2nnn1CCc1ccccc1	1%	-6%	?	i	i	-4
N#C/C(=C/c1ccc(N2CCCCC2)cc1)c1cccc(F)c1	7%	-3%	20%	i	i	-2
NC(Cc1ccc(C(F)(F)F)cc1)c1csc(NC(=O)NCCc2ccccc2)n1 (stereo not given)	.	-37%	0%	i	22µM*	-14
O=C1c2ccccc2-c2onc3ccc(Oc4ccccc4)c1c23	0%	?	7.1µM*	i	.	22
CNC(=O)c1cc(=O)n(CC(=O)Nc2ccc(C)c(C)c2)c2ccccc12	.	.	.	.	.	-2
Cc1ccc(Cl)c2sc(N3CCN(C(=O)C4CC4)CC3)nc12	7%	.	14µM*	i	?	0
Cc1ccc(C)c(-c2csc(-c3nc(-c4ccccc4)cs3)n2)c1	.	.	.	.	.	5
Cc1oc(-c2ccc(Cl)cc2)nc1CS(=O)CC(=O)N1CCN(c2cccc(C(F)(F)F)c2)CC1 (stereo not given)	-6%	.	7%	i	i	7
CC(=O)NCc1ccc(-c2csc(Nc3cccc(C(F)(F)F)c3)n2)o1	.	.	.	.	.	6
O=C(Nc1ccc(Oc2ccccc2)cc1)c1ccc(Cn2c(=O)[nH]c3ccsc3c2=O)cc1	12%	-10%	-4%	i	i	-24
CCOC(=O)C1=C(O)/C(=C/c2ccc(OCC(=O)O)c(OCC)c2)SC1=Nc1ccc(C)cc1	?	2%	-5%	i	i	-1
COc1ccc(C2CC(c3cccs3)=NN2C(=O)CSC2=NCCS2)cc1 (stereo not given)	1%	9%	29%	i	35µM*	1
Cc1c2n(c3ccccc13)CC/C2=N\O	-1%	4%	11µM*	i	i	-10
O=c1oc2ccccc2cc1-c1csc(Nc2ccccc2)n1	.	.	.	.	.	6
COc1ccc(NC(=O)c2cc(-c3cc(F)ccc3OC(C)C)n[nH]2)cc1OC	.	2%	35µM*	i	i	-1
OC(c1ccc(F)cc1)c1nc(/C=C/c2ccccc2)cs1 (stereo not given)	.	18%	?	i	i	-3
c1ccc(-c2cc(-c3ccccc3)[o+]c(-c3ccccc3)c2)cc1	.	.	.	.	.	-1
FC(F)(F)c1ccccc1NC(=S)Nc1ccccc1	-7%	-7%	-9%	i	i	-10
COc1ccccc1C(=O)Nc1cc(Cl)ccc1O	1%	-5%	5%	i	i	-7
Cc1ccc(Cl)cc1N1CCN(C(=O)c2cc3ccc4cccnc4c3[nH]2)CC1	13%	.	20µM*	i	i	5
SMILES	IDH1 R132H inh	aSyn rescue	TDP-43 yeast inh	Abeta rescue	FUS suppressor	LDHA inh
CCCOc1ccc(C(=O)c2nc3c(n2O)CCCC3)cc1	-3%	.	13µM*	i	i	0
COc1ccc2c(c1)C(=O)CC(c1ccc3c(c1)OCCO3)O2 (stereo not given)	2%	-8%	11µM*	i	i	-1
O=C(CC1C(=O)OCCN1Cc1ccccc1)Nc1ccc(Cl)cc1Cl (stereo not given)	.	.	.	.	.	0
Cc1ccc(C)c(N2CCN(C(=O)c3ccc(N4CCCC4=O)cc3)CC2)c1	0%	2%	20µM*	i	i	1
O=[N+]([O-])c1ccc(-n2ccc3ccccc32)cc1	.	.	.	.	.	11
Cc1ccc(OCCCC(=O)ON=C(N)c2ccccc2C)cc1	-6%	12%	?	i	i	-3
Cc1ccc(-n2cc(C(=O)c3cc(Cl)ccc3O)cc(C#N)c2=O)cc1	2%	0%	14µM*	i	.	2
CCOC(=O)c1sc(-c2ccccc2)cc1N	7%	16%	7.1µM*	i	i	-2
CCN1C(=O)CCc2cc(NS(=O)(=O)c3c(C)cc(C)cc3C)ccc21	.	.	.	.	.	2
Oc1ccc(C[C@H]2CNC(=S)N2CC2CCCN2C[C@H](Cc2ccc(O)cc2)N2C[C@H](Cc3ccc(O)cc3)N(CC3CCCCC3)C2=S)cc1 (stereo not given in full)	-9%	-41%	11µM*	i	?	-11
O=C(O)CN1C(=O)/C(=C\C(Br)=C\c2ccccc2)SC1=S	17%	17%	13µM*	i	i	15
COc1cc(/C=C/C(=O)c2ccc3c(c2)OCCO3)cc(OC)c1OC	1%	8%	?	i	i	0
CC(C)c1nnc(NC(=O)c2nc(S(=O)(=O)Cc3ccccc3F)ncc2Cl)s1	0%	5%	28µM*	i	i	0
Cc1cccc2sc(NC(=O)C3CC3)nc12	4%	-23%	11µM*	i	i	-2
Cc1cccc(/C=C/c2ccc3ccccc3n2)c1	.	.	.	.	.	4
COc1ccc2nc(SCC(=O)N3N=C(c4cccs4)CC3c3ccco3)[nH]c2c1 (stereo not given)	.	.	.	.	.	14
CC1Oc2ccccc2N(CC(=O)c2cccc(Cl)c2)C1=O (stereo not given)	-1%	15%	16µM*	i	i	1
O=C(c1ccc2c(Cl)c3c(nc2c1)CCCC3)N1CCN(c2ccc(F)cc2)CC1	5%	-2%	16µM*	i	i	-11
O=C(c1ccco1)N1CCN(S(=O)(=O)c2cc(Cl)ccc2Cl)CC1	-3%	13%	18µM*	i	i	-12
COCCCNc1ccn2nc(-c3ccc(Cl)cc3)cc2n1	.	-14%	11µM*	i	i	2
O=C(CSc1ccc2ccccc2c1)Nc1ccc2c(c1)OCCO2	.	.	.	.	.	6
Cn1c2ccccc2c(=O)c2cc(C#CC3=CCCCC3)ccc21	9%	15%	9%	i	?	3
Cc1ccc(-c2nc(SCC(=O)N3CCCC3c3ccc4c(c3)OCCCO4)n[nH]2)cc1 (stereo not given)	.	.	.	.	.	-3
COc1ccc(OC)c(C(c2nnnn2C2CCCC2)N2CCN(c3ccccc3F)CC2)c1 (stereo not given)	2%	8%	32µM*	i	i	-2
CSc1nnc2c(n1)c(C)nn2-c1cccc(C)c1	2%	-9%	13µM*	i	i	4
COc1ccc(NC(=O)c2c(NC(=O)CCC(=O)O)sc3c2CCC(C(C)(C)C)C3)cc1 (stereo not given)	.	.	.	.	.	-30*
